Laboratory results: ChEMBL document CHEMBL3988442, “University of Dundee, Small-Polar-MMV Screening Library” (2021)
Among all 67,000 compounds or so, about 300 (0.45%) showed an effect of 50% or more. For the sample, strong results were picked, then their nearest neighbours and some compounds at random.

These compounds were tested against Polyketide synthase Pks13 (Mycobacterium tuberculosis (strain ATCC 25618 / H37Rv)) (UniProt I6X8D2) (assay: Mycobacterium tuberculosis Polyketide synthase 13 Thioesterase (PKS13)). Conditions: 30 µM.
Polyketide synthase Pks13 (Mycobacterium tuberculosis (strain ATCC 25618 / H37Rv)), sequence (I6X8D2 whole entry): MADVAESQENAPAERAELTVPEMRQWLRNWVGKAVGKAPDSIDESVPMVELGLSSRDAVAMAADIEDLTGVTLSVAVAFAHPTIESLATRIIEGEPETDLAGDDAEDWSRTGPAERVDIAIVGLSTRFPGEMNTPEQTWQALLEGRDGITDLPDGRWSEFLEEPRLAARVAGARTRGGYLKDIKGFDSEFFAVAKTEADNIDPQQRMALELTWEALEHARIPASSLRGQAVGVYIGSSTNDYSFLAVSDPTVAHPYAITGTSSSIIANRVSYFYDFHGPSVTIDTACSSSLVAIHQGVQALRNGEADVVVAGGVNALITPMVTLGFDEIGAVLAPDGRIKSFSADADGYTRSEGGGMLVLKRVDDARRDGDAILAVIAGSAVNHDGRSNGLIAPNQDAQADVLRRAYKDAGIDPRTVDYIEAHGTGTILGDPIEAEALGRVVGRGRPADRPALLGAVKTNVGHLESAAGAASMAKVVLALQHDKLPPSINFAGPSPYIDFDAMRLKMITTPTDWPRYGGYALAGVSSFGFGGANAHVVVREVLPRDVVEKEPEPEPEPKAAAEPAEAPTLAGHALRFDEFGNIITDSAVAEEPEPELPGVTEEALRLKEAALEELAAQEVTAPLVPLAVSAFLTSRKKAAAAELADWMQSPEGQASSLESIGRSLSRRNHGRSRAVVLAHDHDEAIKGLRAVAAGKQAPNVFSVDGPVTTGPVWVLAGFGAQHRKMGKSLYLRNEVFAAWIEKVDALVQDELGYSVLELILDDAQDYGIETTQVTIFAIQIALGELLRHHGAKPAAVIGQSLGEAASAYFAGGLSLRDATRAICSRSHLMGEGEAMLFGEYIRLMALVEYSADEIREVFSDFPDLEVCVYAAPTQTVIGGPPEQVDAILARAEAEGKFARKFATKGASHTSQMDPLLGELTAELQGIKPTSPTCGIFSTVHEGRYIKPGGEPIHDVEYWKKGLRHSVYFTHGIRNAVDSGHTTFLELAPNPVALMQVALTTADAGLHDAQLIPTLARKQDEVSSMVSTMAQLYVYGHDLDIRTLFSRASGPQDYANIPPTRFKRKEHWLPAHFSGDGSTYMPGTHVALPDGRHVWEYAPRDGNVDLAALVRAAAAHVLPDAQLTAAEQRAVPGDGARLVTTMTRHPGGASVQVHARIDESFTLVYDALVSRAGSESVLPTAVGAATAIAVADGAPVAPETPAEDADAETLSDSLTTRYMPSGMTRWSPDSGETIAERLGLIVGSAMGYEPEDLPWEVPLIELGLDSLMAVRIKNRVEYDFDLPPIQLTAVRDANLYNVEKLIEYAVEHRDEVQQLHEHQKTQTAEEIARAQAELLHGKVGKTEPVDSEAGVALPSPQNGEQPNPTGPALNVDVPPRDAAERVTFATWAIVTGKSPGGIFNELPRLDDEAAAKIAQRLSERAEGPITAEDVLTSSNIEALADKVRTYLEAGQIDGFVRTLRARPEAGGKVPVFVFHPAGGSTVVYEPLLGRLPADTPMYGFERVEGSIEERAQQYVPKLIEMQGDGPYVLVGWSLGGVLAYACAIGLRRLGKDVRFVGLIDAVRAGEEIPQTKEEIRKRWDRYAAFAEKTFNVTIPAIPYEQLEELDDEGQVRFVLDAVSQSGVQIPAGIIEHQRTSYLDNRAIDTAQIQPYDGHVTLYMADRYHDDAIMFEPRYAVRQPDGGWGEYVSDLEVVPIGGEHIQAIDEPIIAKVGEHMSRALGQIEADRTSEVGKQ
Format: functional
Set-up: scale not given: in the data most compounds retested in dose-response had high values

Compound | Percent Effect
CCS(=O)(=O)N1C[C@H]2CC[C@@]3(N=C(C)N(CC(C)C)C3=O)[C@H]2C1 | -10.2%
COc1ccccc1N1CCC(CNCc2cccc(OC)c2OC)C1 (configuration not stated) | -8.68%
Cc1cccn2c(=O)cc(CSCC(=O)Nc3nnc(C(C)C)s3)nc12 | 98.2%
O=C(Cc1cccc(F)c1)N1CCc2ncnc(NC3CCC3)c2CC1 | -11.9%
Cn1cc(-c2ncc3c(c2C(=O)O)CCN(CC2CC2)C3)cn1 | -9.1%
O=S1(=O)C[C@@H]2[C@H](C1)N(Cc1ncc[nH]1)CCN2C/C=C/c1ccccc1 | 5.07%
Cc1nccc([C@@H]2C[C@@H]3CCN(Cc4cccs4)C[C@H]3O2)n1 | -9.54%
CCc1nc(Cn2c(=O)c3c(C(F)(F)F)cc(C)nc3n2C)no1 | 9.67%
COc1ccc(C2CCCN2C(=O)c2cc3c([nH]c2=O)CCC3)cc1 (configuration not stated) | 57.9%
CNC(=O)c1cc2c(nc1NCC(C)C)CCN(c1ncccn1)CC2 | 16.7%
O=c1[nH]c2cc3c(cc2cc1CN1CCCC1c1ccccn1)CCC3 (configuration not stated) | -17.3%
Cc1noc([C@@H]2CC[C@@H]3[C@@H](CCN3S(=O)(=O)c3cccnc3)O2)n1 | 4.22%
COc1cnc(N2CC(N3CCOCC3)C2)nc1-c1ccnn1C | 54.8%
CC(C(=O)NCCOc1ccc2c(c1)OCO2)n1cncn1 (configuration not stated) | -36.9%
CC(=O)NCCNC(=O)c1sc(-c2ccc(Cl)s2)nc1C | 33.9%
C/C(NC(=O)c1ccccn1)=C1\C(=O)C[C@@H]2[C@H]1C2(C)C | 37.5%
CC(C)(C)OCCN1CCCC1c1nc(Cc2ccc(F)cc2)no1 (configuration not stated) | 74.9%
Cc1ccc(N2CC[C@H]3OCC[C@@]3(C(=O)N3CCCO3)C2)nn1 | -34%
O=C(C1CC1)N1CCN2C[C@@H](CO)[C@H](c3ccccc3)[C@H]2C1 | 2.09%
Cc1cccc(CN2C[C@H](OCc3csc(C)n3)[C@H]3COC[C@H]32)n1 | -2.96%
O=C(COCc1ccccc1Cl)N1CCN(c2ncccn2)CC1 | 0.958%
Cc1noc(C)c1CN1C[C@@H]2COC[C@@H](C(=O)N3CCCCO3)[C@@H]2C1 | 6.29%
CN(C)[C@@H]1CN(C(=O)Cc2cccc(F)c2)[C@@H]2CCCO[C@H]12 | -3.8%

Compound | Percent Effect
CCOC(=O)CNC(=O)NCc1cc(C)n(-c2ccc(OC)cc2)c1C | 10.9%
CCn1ncc2c1C(COCC1CC1)CN(C(=O)c1cccs1)C2 (configuration not stated) | -31.9%
Cn1ncc2c1CN(Cc1ccc(F)cc1)CC2COCC1CC1 (configuration not stated) | -20.5%
CC1CN(C(=O)c2cc(=O)[nH]c3ccc(F)cc23)CCO1 (configuration not stated) | 6.5%
CC(C)NC(=O)N1CCCn2cnc(CN3CCCC3=O)c2C1 | -40.2%
CCCN1CCN(C(=O)c2cc[nH]n2)[C@H]2CS(=O)(=O)C[C@H]21 | -8.12%
Cc1oncc1C(=O)N1C[C@H](OCc2ccccn2)[C@H]2OCCC[C@H]21 | -0.48%
CO[C@H]1CCN(Cc2c(C)noc2C)[C@@H]2CN(Cc3ccncc3)C[C@H]12 | 13.1%
CCNc1ncc(C(=O)N2CCc3c(nc(C)nc3N(C)C)C2)cn1 | 50.1%
O=C(O)c1cn(-c2ccccn2)c(=O)c2ccccc12 | 57%
COc1ccc(-c2ccnc3nc(N4CCCCC4)[nH]c(=O)c23)cc1 | 75%
CNC(=O)c1cc2c(nc1NCC1CC1)CCN(c1ncccn1)CC2 | 9.04%
CNc1cncc(C2CCCN2C(=O)c2ccc3oc(=O)n(C)c3c2)n1 (configuration not stated) | -18.4%
CS(=O)(=O)N1CCO[C@@H]2CN(C(=O)C3CC(F)(F)C3)C[C@@H]2C1 | -14.3%
COCCN1CC(=O)N2CC[C@@H](O)C[C@H]2C1=O | 7.83%
O=C(C1CC1)N1CCc2ccccc2C12CCNCC2 | 61.6%
c1cncc(OC[C@@]23CCO[C@@H]2CCN(Cc2cccs2)C3)c1 | 12.4%
Cc1ccc(C(=O)N2CC[C@H]3[C@@H]2CCC(=O)N3c2cccnc2)o1 | -561%
CCOCCN1Cc2ncn(C)c2C(COCC2CCOCC2)C1 (configuration not stated) | 55.1%
Cc1cc(C(=O)N2C[C@@H]3COC[C@]3(c3nnc(C4CC4)o3)C2)on1 | -7.03%
Cc1noc([C@]23COC[C@H]2CN(S(=O)(=O)C2CC2)C3)n1 | -31.1%
Cc1cnn(CC(C)NCC(=O)NCCc2cccs2)c1 (configuration not stated) | -15.2%
Cn1nnc(NCc2ccc(-c3ccc(Br)cc3)o2)n1 | 13.4%

Compound | Percent Effect
COCCN1C(=O)C[C@H]2[C@H]1CCN2Cc1cccc(C#N)c1 | -24.2%
COCc1nc(C(=O)N2CCCC2c2cccc(C)c2)cs1 (configuration not stated) | -1.31%
COc1cc2nc(NCc3cc(C)on3)nc(N)c2cc1OC | 78.9%
Cc1noc(C)c1CN1C[C@@H]2OCCN(Cc3cnn(C)c3)[C@@H]2C1 | -27.8%
CCC(=O)N1CCN(Cc2cnc(C)nc2)[C@H]2CS(=O)(=O)C[C@H]21 | -6.93%
COc1ccc(CC(C)Nc2cccc(SC)c2)cc1 (configuration not stated) | 57.2%
O=c1[nH]c(NCCCO)nc2c1C1(CCCC1)Cc1ccccc1-2 | 55.4%
CN1C[C@@H](C(=O)NC(C)(C)C)[C@@]2(CCc3ccccc3C(=O)N2)C1 | 1.71%
COc1ccc(CNC[C@@]2(COc3cccnc3)C[C@@H](O)[C@@H](O)C2)cc1 | 0.869%
Cc1cc(CNC(=O)c2ccno2)c(C)o1 | -13.1%
COCCN1C[C@@H]2CN(c3ncccn3)C[C@@H]2C1=O | 54.8%
Cn1cncc1CN1C[C@@H]2OCCN(c3ncccn3)[C@@H]2C1 | -16.4%
c1cnn(CCCO[C@@H]2CC[C@H]3[C@H]2OCCN3CC2CC2)c1 | -15.8%
CCOC(=O)[C@@H]1[C@@H](c2ccccc2)CN2CCN(S(C)(=O)=O)C[C@H]12 | -1.54%
CNC(=O)c1cc2c(nc1NCC(C)C)CCN(C)CC2 | 49.9%
CSc1ncccc1C(=O)N1C[C@H]2CC[C@@H]1CN(c1cnccn1)C2 | -2.08%
Cc1ccc(S(=O)(=O)N2CC[C@H]3CO[C@H](CN(C)C)[C@H]3C2)cc1 | -8.17%
COc1cc(/C=C/c2ncc(C(=O)O)s2)cc(OC)c1 | 19.6%
Cc1nc(CCNC(=O)NC(C)c2ccc3c(c2)OCCO3)cs1 (configuration not stated) | -9.04%
O=C(NCc1ccc2c(c1)OCCO2)N1CCC(CO)CC1 | 52.7%
Cc1ccc(N2C[C@H]3CCC[C@@]3(COc3cccnc3)C2)nn1 | -28.6%
